# Data as given in publication PMC7862700, “An all-to-all approach to the identification of sequence-specific readers for epigenetic DNA modifications on cytosine”.
# Columns and labels:
# Experiment in all cases: DAPPL (digital affinity profiling via proximity ligation, sequencing); 10 mM Tris-HCl pH 7.5, 50 mM NaCl, 1 mM DTT, 4% glycerol, room temperature, 30 min; GST-TFs on glutathione beads, 16-mer random dsDNA library, 0.1% formaldehyde crosslink after washing; high values mean tight binding
# FLI1 = molecular target: T1, FLI1 (Homo sapiens, UniProt Q01543 1-452); details: protein: recombinant; tags: N-terminal GST; dsDNA, one strand shown
# T1 sequence: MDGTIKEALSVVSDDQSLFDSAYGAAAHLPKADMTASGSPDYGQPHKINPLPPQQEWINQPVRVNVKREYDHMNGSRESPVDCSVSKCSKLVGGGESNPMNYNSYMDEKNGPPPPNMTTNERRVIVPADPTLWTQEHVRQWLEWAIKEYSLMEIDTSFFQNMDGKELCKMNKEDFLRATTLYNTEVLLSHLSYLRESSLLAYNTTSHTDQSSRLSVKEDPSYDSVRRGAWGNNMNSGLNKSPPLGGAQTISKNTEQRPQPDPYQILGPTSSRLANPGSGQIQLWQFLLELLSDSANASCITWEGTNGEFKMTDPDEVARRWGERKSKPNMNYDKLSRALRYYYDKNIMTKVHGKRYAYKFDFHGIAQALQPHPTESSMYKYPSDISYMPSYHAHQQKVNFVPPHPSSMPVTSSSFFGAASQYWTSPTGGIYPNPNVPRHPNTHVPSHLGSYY
# How it was run: (§1)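 Pools of DNA-barcoded human transcription factors, expressed in yeast as GST fusions on glutathione beads and combined with a tag-only sample, were incubated with 200 nmole of a 16-mer random double-stranded DNA library. Incubation took 30 min at room temperature in Tris/NaCl/DTT/glycerol buffer and was followed by washing, 0.1% formaldehyde crosslinking, proximity ligation (BsaI/T4 ligase, 1 h, 37 °C), PCR amplification and sequencing on an Illumina NextSeq500. Binding signal is the ratio of a hexamer's read frequency for a factor to its frequency for the tag-only sample.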
# ELK1 = molecular target: T2, ELK1 (Homo sapiens, UniProt P19419 1-428); details: protein: recombinant; tags: N-terminal GST; dsDNA, one strand shown
# T2 sequence: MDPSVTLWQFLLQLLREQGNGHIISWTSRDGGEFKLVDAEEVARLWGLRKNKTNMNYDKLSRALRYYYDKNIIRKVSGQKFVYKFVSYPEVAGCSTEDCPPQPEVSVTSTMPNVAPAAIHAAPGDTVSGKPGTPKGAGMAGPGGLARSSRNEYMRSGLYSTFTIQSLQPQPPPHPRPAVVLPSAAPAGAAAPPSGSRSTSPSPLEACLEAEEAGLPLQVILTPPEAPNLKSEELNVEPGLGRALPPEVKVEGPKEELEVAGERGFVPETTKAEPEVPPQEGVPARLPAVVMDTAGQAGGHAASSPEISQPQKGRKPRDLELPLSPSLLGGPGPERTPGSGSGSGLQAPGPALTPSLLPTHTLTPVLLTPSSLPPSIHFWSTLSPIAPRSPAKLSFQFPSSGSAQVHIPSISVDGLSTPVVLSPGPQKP
# How it was run: as §1
# GABPA = molecular target: T3, GABPA (Homo sapiens, UniProt Q06546 1-454); details: protein: recombinant; tags: N-terminal GST; dsDNA, one strand shown
# T3 sequence: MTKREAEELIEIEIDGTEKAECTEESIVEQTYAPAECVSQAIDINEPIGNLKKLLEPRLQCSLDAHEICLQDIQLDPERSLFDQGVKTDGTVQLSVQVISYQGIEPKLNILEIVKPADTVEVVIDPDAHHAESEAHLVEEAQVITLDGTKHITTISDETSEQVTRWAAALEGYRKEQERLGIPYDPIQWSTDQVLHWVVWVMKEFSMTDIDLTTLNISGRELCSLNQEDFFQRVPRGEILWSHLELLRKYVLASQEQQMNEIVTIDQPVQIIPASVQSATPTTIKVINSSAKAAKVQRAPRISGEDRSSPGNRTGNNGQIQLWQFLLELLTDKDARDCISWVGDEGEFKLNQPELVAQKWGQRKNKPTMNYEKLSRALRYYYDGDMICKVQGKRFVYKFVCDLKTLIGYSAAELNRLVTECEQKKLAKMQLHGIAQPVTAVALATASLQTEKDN
# How it was run: as §1
# ERG = molecular target: T4, ERG (Homo sapiens, UniProt P11308 1-479); details: protein: recombinant; tags: N-terminal GST; dsDNA, one strand shown
# T4 sequence: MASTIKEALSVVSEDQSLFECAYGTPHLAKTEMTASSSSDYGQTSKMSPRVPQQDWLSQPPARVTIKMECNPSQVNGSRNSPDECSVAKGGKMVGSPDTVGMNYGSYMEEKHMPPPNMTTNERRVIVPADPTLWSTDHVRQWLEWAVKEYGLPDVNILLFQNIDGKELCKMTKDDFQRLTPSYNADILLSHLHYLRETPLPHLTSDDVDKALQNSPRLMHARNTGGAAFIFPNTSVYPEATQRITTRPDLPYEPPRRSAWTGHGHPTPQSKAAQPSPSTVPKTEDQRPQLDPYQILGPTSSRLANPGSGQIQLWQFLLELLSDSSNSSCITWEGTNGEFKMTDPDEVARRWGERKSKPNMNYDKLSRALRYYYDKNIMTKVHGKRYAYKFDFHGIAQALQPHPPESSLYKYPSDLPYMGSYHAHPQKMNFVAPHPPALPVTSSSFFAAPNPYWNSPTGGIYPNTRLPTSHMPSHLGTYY
# How it was run: as §1
# ELF1 = ELF1 (Homo sapiens, UniProt P32519 1-619); details: protein: recombinant; tags: N-terminal GST; dsDNA, one strand shown
# How it was run: as §1
# EHF = molecular target: T5, EHF (Homo sapiens, UniProt Q9NZC4 1-300); details: protein: recombinant; tags: N-terminal GST; dsDNA, one strand shown
# T5 sequence: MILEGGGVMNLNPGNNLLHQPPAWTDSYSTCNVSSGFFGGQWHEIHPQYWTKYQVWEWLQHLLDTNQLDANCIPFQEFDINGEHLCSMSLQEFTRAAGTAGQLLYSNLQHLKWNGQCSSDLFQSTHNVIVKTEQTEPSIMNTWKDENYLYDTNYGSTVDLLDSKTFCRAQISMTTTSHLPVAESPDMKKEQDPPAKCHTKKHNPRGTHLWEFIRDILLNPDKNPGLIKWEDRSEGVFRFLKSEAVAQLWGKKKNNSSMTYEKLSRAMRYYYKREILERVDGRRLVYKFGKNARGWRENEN
# How it was run: as §1
# SPI1 = SPI1 (Homo sapiens, UniProt P17947 1-270); details: protein: recombinant; tags: N-terminal GST; dsDNA, one strand shown
# How it was run: as §1
# SPIB = SPIB (Homo sapiens, UniProt Q01892 1-262); details: protein: recombinant; tags: N-terminal GST; dsDNA, one strand shown
# How it was run: as §1
# ELK3 = molecular target: T6, ELK3 (Homo sapiens, UniProt P41970 1-407); details: protein: recombinant; tags: N-terminal GST; dsDNA, one strand shown
# T6 sequence: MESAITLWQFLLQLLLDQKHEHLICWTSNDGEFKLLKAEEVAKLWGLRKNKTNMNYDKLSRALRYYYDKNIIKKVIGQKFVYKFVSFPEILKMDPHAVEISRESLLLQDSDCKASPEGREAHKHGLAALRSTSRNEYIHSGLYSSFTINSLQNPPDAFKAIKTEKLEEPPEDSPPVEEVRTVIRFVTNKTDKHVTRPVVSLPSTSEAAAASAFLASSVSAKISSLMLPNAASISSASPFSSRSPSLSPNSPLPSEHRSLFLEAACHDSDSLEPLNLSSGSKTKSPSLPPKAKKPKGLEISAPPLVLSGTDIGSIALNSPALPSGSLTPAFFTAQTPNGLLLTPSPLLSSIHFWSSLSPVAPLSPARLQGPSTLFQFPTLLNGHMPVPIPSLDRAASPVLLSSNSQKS
# How it was run: as §1
# FEV = molecular target: T7, FEV (Homo sapiens, UniProt Q99581 1-238); details: protein: recombinant; tags: N-terminal GST; dsDNA, one strand shown
# T7 sequence: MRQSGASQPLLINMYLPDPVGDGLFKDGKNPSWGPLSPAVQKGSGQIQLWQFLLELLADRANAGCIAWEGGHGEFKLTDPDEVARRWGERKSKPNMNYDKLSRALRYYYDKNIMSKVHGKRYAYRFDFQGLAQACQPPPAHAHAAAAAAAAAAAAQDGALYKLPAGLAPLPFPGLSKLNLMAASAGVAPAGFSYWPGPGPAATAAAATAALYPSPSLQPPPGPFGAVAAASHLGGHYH
# How it was run: as §1
# ETV5 = ETV5 (Homo sapiens, UniProt P41161 1-510); details: protein: recombinant; tags: N-terminal GST; dsDNA, one strand shown
# How it was run: as §1
# HSF1 = HSF1 (Homo sapiens, UniProt Q00613 1-529); details: protein: recombinant; tags: N-terminal GST; chain copies: 3; dsDNA, one strand shown
# How it was run: as §1
# SPIC = molecular target: T8, SPIC (Homo sapiens, UniProt Q8N5J4 1-248); details: protein: recombinant; tags: N-terminal GST; dsDNA, one strand shown
# T8 sequence: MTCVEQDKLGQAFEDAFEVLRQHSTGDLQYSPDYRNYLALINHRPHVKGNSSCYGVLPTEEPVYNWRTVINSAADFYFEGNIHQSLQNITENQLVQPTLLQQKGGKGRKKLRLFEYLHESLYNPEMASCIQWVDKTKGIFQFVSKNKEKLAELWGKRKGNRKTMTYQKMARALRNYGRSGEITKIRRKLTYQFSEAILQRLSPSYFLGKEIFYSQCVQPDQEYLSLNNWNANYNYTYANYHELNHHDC
# How it was run: as §1
# ELF4 = ELF4 (Homo sapiens, UniProt Q99607 1-663); details: protein: recombinant; tags: N-terminal GST; dsDNA, one strand shown
# How it was run: as §1
# ELK4 = molecular target: T9, ELK4 (Homo sapiens, UniProt P28324-2 1-405); details: protein: recombinant; tags: N-terminal GST; dsDNA, one strand shown
# T9 sequence: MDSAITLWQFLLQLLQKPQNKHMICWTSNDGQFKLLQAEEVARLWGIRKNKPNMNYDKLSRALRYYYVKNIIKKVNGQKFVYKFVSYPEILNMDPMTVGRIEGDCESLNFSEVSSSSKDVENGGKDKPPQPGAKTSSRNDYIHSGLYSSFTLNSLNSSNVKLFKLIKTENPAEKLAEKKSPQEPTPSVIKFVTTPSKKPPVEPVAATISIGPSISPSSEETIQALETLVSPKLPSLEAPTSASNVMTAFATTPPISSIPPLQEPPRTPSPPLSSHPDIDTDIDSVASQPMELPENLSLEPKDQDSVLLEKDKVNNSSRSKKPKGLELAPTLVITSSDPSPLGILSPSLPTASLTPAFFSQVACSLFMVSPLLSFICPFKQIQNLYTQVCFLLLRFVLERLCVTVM
# How it was run: as §1
# ETV2 = molecular target: T10, ETV2 (Homo sapiens, UniProt O00321 1-342); details: protein: recombinant; tags: N-terminal GST; dsDNA, one strand shown
# T10 sequence: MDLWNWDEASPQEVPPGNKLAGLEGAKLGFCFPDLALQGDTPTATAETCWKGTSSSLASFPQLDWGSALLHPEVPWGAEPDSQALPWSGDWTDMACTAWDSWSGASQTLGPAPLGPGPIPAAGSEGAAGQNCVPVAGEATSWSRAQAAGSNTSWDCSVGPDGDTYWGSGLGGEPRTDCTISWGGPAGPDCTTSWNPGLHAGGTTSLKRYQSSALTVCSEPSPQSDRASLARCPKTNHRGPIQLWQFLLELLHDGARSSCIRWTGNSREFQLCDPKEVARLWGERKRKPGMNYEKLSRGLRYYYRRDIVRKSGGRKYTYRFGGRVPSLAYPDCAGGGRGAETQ
# How it was run: as §1
# ELF3 = molecular target: T11, ELF3 (Homo sapiens, UniProt P78545 1-371); details: protein: recombinant; tags: N-terminal GST; dsDNA, one strand shown
# T11 sequence: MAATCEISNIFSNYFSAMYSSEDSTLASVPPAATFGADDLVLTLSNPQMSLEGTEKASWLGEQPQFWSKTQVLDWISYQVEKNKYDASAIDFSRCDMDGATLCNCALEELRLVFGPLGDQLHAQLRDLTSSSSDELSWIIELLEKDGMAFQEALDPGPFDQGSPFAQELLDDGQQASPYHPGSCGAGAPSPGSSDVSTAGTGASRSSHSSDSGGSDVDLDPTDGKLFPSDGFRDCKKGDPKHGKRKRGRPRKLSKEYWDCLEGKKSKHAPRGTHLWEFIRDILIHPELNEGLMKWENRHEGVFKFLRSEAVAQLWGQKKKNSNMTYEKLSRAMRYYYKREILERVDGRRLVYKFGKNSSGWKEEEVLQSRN
# How it was run: as §1
# CRX = CRX (Homo sapiens, UniProt O43186 1-299); details: protein: recombinant; tags: N-terminal GST; dsDNA, one strand shown
# How it was run: as §1
# ETV1 = ETV1 (Homo sapiens, UniProt P50549 1-477); details: protein: recombinant; tags: N-terminal GST; dsDNA, one strand shown
# How it was run: as §1
# Sequence of ELF1 (P32519 whole entry): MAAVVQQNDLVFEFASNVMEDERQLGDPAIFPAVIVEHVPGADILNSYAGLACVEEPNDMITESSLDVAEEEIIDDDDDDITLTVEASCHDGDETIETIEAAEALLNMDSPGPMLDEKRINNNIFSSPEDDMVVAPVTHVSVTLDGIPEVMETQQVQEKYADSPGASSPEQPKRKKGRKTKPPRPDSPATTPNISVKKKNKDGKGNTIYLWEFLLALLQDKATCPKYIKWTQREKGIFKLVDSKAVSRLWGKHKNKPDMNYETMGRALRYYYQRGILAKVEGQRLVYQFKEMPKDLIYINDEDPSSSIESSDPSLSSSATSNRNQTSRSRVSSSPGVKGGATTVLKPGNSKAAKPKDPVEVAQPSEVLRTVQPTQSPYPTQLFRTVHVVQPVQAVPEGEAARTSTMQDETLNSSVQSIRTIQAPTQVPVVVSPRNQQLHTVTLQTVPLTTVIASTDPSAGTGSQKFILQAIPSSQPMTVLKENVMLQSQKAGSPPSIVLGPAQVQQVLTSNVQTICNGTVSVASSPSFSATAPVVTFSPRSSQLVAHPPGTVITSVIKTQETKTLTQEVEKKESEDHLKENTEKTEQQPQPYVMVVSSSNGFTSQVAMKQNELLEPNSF
# Sequence of HSF1 (Q00613 whole entry): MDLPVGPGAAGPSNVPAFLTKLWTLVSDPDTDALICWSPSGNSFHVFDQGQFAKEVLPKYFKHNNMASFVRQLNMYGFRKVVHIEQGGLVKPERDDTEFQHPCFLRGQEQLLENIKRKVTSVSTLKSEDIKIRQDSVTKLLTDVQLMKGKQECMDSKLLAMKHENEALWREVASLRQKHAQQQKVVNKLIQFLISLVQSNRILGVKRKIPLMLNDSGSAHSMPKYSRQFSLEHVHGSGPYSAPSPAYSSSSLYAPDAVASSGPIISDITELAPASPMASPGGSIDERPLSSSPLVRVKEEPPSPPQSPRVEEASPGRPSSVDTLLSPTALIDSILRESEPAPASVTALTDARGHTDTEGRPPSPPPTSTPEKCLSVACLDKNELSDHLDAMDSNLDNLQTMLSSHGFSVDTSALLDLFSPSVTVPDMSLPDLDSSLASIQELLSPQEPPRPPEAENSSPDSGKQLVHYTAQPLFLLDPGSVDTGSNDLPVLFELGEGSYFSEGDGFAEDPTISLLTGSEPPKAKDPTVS
# Sequence of SPIB (Q01892 whole entry): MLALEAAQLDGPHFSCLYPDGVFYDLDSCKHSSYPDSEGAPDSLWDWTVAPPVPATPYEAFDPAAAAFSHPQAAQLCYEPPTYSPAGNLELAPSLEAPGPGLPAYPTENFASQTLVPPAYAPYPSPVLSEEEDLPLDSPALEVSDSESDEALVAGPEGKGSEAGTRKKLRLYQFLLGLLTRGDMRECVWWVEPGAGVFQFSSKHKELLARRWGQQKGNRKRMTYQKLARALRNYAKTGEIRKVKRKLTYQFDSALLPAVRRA
# Sequence of CRX (O43186 whole entry): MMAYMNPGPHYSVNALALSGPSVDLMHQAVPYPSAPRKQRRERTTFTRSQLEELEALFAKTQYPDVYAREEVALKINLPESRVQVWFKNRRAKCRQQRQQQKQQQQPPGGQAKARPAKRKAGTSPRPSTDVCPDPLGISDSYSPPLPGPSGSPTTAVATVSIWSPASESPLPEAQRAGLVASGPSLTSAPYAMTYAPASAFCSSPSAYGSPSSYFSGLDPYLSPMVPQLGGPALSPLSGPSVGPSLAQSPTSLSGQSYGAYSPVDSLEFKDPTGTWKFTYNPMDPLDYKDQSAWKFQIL
# Sequence of ETV1 (P50549 whole entry): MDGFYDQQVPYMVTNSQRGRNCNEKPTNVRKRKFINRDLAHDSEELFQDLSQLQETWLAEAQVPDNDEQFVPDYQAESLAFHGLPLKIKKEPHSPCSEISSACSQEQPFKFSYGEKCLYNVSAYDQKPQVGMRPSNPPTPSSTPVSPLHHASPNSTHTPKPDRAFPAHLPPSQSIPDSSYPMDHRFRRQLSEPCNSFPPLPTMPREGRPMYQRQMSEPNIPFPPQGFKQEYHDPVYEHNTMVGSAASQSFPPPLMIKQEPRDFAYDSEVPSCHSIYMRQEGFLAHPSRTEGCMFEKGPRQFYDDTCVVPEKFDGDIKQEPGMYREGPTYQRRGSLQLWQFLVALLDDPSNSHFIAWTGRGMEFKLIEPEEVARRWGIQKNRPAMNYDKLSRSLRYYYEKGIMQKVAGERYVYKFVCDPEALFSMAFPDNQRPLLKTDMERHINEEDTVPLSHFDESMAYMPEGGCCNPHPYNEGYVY
# Sequence of ETV5 (P41161 whole entry): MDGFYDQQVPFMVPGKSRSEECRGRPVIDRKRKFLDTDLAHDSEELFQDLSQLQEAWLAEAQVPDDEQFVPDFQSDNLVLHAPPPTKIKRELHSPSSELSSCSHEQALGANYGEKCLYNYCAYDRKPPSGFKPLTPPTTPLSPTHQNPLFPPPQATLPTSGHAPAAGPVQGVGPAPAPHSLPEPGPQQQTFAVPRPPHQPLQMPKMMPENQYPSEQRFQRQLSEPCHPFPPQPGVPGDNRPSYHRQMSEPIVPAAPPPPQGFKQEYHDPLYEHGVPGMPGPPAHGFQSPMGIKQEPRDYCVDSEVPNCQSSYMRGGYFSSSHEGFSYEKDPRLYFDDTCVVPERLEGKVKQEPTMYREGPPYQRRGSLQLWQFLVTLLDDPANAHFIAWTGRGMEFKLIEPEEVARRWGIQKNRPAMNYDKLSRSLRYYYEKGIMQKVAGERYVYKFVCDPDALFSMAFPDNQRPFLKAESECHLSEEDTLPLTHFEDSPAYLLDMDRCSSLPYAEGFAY
# Sequence of ELF4 (Q99607 whole entry): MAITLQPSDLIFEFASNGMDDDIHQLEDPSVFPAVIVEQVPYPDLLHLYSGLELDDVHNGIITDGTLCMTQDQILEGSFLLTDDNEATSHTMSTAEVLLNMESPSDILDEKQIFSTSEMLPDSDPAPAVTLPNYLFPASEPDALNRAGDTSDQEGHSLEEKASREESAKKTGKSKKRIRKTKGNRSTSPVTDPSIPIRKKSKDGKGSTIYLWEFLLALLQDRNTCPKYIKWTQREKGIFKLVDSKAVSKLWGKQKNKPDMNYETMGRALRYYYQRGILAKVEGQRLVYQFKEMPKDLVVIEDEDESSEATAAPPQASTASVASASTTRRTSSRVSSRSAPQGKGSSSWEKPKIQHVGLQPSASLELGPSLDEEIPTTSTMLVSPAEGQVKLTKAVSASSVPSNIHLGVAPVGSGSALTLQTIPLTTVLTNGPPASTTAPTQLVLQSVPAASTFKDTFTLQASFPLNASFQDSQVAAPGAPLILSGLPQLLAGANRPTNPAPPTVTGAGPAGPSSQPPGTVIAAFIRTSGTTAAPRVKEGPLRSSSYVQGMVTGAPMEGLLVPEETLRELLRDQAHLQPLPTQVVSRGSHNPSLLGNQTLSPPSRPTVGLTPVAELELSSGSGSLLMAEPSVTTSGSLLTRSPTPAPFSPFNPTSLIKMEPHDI
sequence,measurement,setting,value
AACTCA,binding signal,FLI1,"1.35 fold enrichment (6-mer frequency, TF over GST control)"
same,binding signal,ELK1,"1.27 fold enrichment (6-mer frequency, TF over GST control)"
same,binding signal,GABPA,"1.25 fold enrichment (6-mer frequency, TF over GST control)"
same,binding signal,ERG,"1.12 fold enrichment (6-mer frequency, TF over GST control)"
same,binding signal,ELF1,"1.23 fold enrichment (6-mer frequency, TF over GST control)"
same,binding signal,EHF,"1.18 fold enrichment (6-mer frequency, TF over GST control)"
same,binding signal,SPI1,"1.25 fold enrichment (6-mer frequency, TF over GST control)"
same,binding signal,SPIB,"1.23 fold enrichment (6-mer frequency, TF over GST control)"
same,binding signal,ELK3,"1.36 fold enrichment (6-mer frequency, TF over GST control)"
same,binding signal,FEV,"1.26 fold enrichment (6-mer frequency, TF over GST control)"
same,binding signal,ETV5,"1.25 fold enrichment (6-mer frequency, TF over GST control)"
same,binding signal,HSF1,"1.14 fold enrichment (6-mer frequency, TF over GST control)"
same,binding signal,SPIC,"1.2 fold enrichment (6-mer frequency, TF over GST control)"
same,binding signal,ELF4,"1.27 fold enrichment (6-mer frequency, TF over GST control)"
same,binding signal,ELK4,"1.21 fold enrichment (6-mer frequency, TF over GST control)"
same,binding signal,ETV2,"1.22 fold enrichment (6-mer frequency, TF over GST control)"
same,binding signal,ELF3,"1.15 fold enrichment (6-mer frequency, TF over GST control)"
same,binding signal,CRX,"1.12 fold enrichment (6-mer frequency, TF over GST control)"
same,binding signal,ETV1,"1.24 fold enrichment (6-mer frequency, TF over GST control)"
